According to PubChem BioAssay AID652017 (The Scripps Research Institute Molecular Screening Center, 2013):
Among all 370,000 compounds or so, about 3,800 (1%) were called active. Cut-off read from the data, not from the text of the source: active = activation above about 7.8%; inactive = the rest. Shown is part of a subset that was picked to be rich in actives.

Assay: SMARCA2 (BRM) function activators, primary screen, cell-based, luminescence, high throughput (AID 652017);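 note: 0% = vehicle wells and 100% = reference activator wells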
Conditions: MG213 cells, MMTV-luciferase reporter, dexamethasone, overnight; at 9.1 µM; hits give high values

Structure (SMILES)	activation
CC(NC(=S)Nc1ccc(OC(F)F)cc1)c1ccc(F)cc1 (stereo not given)	-2.75% (inactive)
O=C(COC(=O)c1cccnc1Cl)NC12CC3CC(CC(C3)C1)C2	-0.27% (inactive)
O=C(c1cc(-c2ccccc2O)on1)N1CCCC1	8.63% (active)
CO/N=C/CC(=O)c1ccc(OC)cc1	4.21% (inactive)
FC(F)(F)c1cccc(Cn2ccc3ccc(-c4ccc5ccn(Cc6ccccc6)c5c4)cc32)c1	-1.65% (inactive)
COc1ccc(NC(=O)c2sccc2SCC#N)cc1	8.69% (active)
COc1ccc([C@H]2OC(=O)C[C@H]2C(=O)N2CCN(c3ccccc3F)CC2)cc1OC	-3.16% (inactive)
C#CCNC(=O)C[C@H]1C[C@@]2(C(=O)OC)C(=C[C@H](C(C)C)O[C@@H]2C2CC2)N(Cc2ccco2)C1=O	-5.88% (inactive)
CC(C)c1ccc(S(=O)(=O)NC2CCCC2)cc1	-1.52% (inactive)
COc1ccc(C(=O)CSc2nnc(-c3cnccn3)n2-c2ccc(C)cc2)cc1	-2.56% (inactive)
COc1ccccc1CN(C)C(=O)c1cc2ccccc2o1	-0.29% (inactive)
C#CCCN([C@H](C(=O)OC)C(C)C)S(=O)(=O)c1ccc(F)cc1Br	0.37% (inactive)
O=C(CSc1nc2ccccc2[nH]1)c1cccs1	8.32% (active)
CCn1c2ccccc2c2cc(NC(=O)CSc3nnc(-c4ccccc4)n3-c3ccc(C)cc3)ccc21	-2.83% (inactive)
Cc1cccc(C)c1NC(=S)N(Cc1cccnc1)Cc1ccccc1Cl	-5.44% (inactive)
O=C(NC1CCCCN(Cc2ccc(Cl)cc2)C1=O)c1ccc(Br)cc1 (stereo not given)	-1.79% (inactive)
CCOC(=O)C1(Cc2ccccc2)CCN(Cc2cn(C(C)=O)c3ccccc23)CC1	-3.37% (inactive)
COC(=O)[C@]12C[C@H](CC(=O)NCc3ccccc3)C(=O)N(CCc3ccc(OC)c(OC)c3)C1=C[C@H](C(C)(C)C)O[C@@H]2C	-3.03% (inactive)
O=C(CSc1ccc(-c2cccs2)nn1)Nc1ccccc1F	-0.22% (inactive)
O=S1(=O)c2c(cccc2N2CC[C@H](O)C2)O[C@@H]2CCN1C2	-1.6% (inactive)
CCOC(=O)Nc1ccc(NC(=O)OCC)cc1	11.1% (active)
CC(=O)Nc1cc(-c2ccc(N3CCN(C)CC3)cc2)cn2c(-c3cccc(C(=O)N(C)C)c3)cnc12	5.35% (inactive)
Cc1ccc(OCc2nnc(SC/C=C/c3ccccc3)n2Cc2ccco2)cc1	-4.07% (inactive)
Cc1ccc(Cl)cc1NC(=O)C1CCN(S(C)(=O)=O)CC1	-0.58% (inactive)

Structure (SMILES)	activation
CCCN1C(=O)C(Cc2nc3ccccc3c(=O)n2-c2ccccc2)c2cc(C)ccc21 (stereo not given)	8.92% (active)
COc1ccc(-c2csc(Cc3nc(O)cs3)n2)cc1	16.8% (active)
Cc1ccccc1CN1CCNC(=O)C1CC(=O)NCCC1=CCCCC1 (stereo not given)	5.02% (inactive)
CC(C)CC(=O)Nc1nnc(S(=O)(=O)N(C)c2ccc(Cl)cc2)s1	1.27% (inactive)
CS(=O)(=O)c1ccc(C(=O)NNC(=O)c2cccs2)cc1	-1.1% (inactive)
O=C1CCC2(CCC(c3ccc(Cl)cc3)CC2)N1CCO (stereo not given)	-3.07% (inactive)
COc1ccc(S(=O)(=O)N(C)C[C@H]2Oc3c(NC(=O)Nc4ccc5c(c4)OCO5)cccc3C(=O)N([C@H](C)CO)C[C@@H]2C)cc1	-0.71% (inactive)
C[C@H](C(=O)N(C)c1ccccc1)[C@@H](O)c1ccc2ccccc2c1	-2.92% (inactive)
Cn1c(=O)c(C(=O)Nc2ncccn2)c(O)c2ccccc21	2.91% (inactive)
C=CS(=O)(=O)N(Cc1nnn(Cc2ccccc2)c1Br)[C@H](C(=O)OC)C(C)C	3.93% (inactive)
NS(=O)(=O)c1ccccc1NC(=O)c1c(O)c2ccccc2[nH]c1=O	9.94% (active)
COc1ccccc1Cn1c(CO)nc2ccccc21	-2.13% (inactive)
CC(C)n1c(NCc2c[nH]c3ccccc23)nc2ccccc21	-2.21% (inactive)
CC(C)CNC(=O)OCc1cn(Cc2ccc(F)cc2)nn1	-0.88% (inactive)
O=C1/C(=C\c2ccc([N+](=O)[O-])cc2)CS(=O)(=O)C/C1=C/c1ccc([N+](=O)[O-])cc1	16.5% (active)
Cc1ccc(S(=O)(=O)N2CCC(C(=O)N3CCCCCCC3)CC2)cc1	-3.84% (inactive)
FC(F)(F)c1cccc(-c2cc3ccccc3nc2N2CCCC2)c1	0.37% (inactive)
CCOC(=O)c1cnc2sccn2c1=O	-1.74% (inactive)
COc1ccc(CC2c3cc(OC)c(OC)cc3CC[N+]2(C)CCC(=O)OCCCCCOC(=O)CC[N+]2(C)CCc3cc(OC)c(OC)cc3C2Cc2ccc(OC)c(OC)c2)cc1OC (stereo not given)	11.4% (active)
CCCCn1c(SCC(=O)NCC2CCCO2)nc2ccc(N3CCOCC3)cc2c1=O (stereo not given)	-3.78% (inactive)
O=C1NC[C@H](Cc2ccc(O)cc2)N(C[C@@H]2CCCN2C[C@H](Cc2ccccc2)N2C[C@H](Cc3ccccc3)N(CC3CCCCC3)C(=O)C2=O)C1=O	-2.98% (inactive)
COC(=O)[C@]12C[C@H](CC(=O)NCc3ccc(C)o3)C(=O)N(CCC3=CCCCC3)C1=C[C@H](C(C)(C)C)O[C@@H]2C	3.47% (inactive)
Cn1nnnc1NCc1ccc(Cl)c(Cl)c1	-0.94% (inactive)
Cc1ccc(C)c(NC2=NCC(=O)N2c2ccc3c(c2)OCCO3)c1	2.74% (inactive)

Structure (SMILES)	activation
COc1cccc2cc(/C(C)=N/NC(=O)c3ccco3)oc12	5.77% (inactive)
Cc1cccc(C(=O)Nc2c(-c3ccc(F)cc3)nc3ncccn23)c1	-2.99% (inactive)
CCOC(=O)[C@]12CCCC3=C1N(CCC3)C(=O)[C@@H](CC(=O)N1CCSCC1)C2	-1.03% (inactive)
COc1ccc(S(=O)(=O)Nc2ccc3c(c2)C(=O)N([C@H](C)CO)C[C@H](C)[C@@H](CN(C)C)OCCCC[C@H](C)O3)cc1	-4.35% (inactive)
COc1ccc(C(=O)N2CCN(c3ncccn3)CC2)cc1S(=O)(=O)N1CCOCC1	-2.62% (inactive)
CCCCOCCCNC(=O)C[C@H]1C[C@@]2(C(=O)OC)C(=C[C@H](COCc3ccccc3)O[C@@H]2C)N(Cc2cccc3ccccc23)C1=O	-2.77% (inactive)
COc1ccccc1N(CC(=O)Nc1ccc(C(F)(F)F)cc1)S(C)(=O)=O	-1.17% (inactive)
CN(C)C(=O)c1cccc(-c2cnc3c(NC=O)cc(-c4ccc(C(=O)N5CCOCC5)cc4)cn23)c1	3.31% (inactive)
CSc1ccc(C=Nn2c(-c3ccc(F)cc3)n[nH]c2=S)cc1	-5.15% (inactive)
Cc1ccc(Cn2cc(COC(=O)N(C)Cc3ccccc3)nn2)cc1	-1.94% (inactive)
CC(C)(C)c1ccc(NC(=O)NCc2ccco2)cc1	8.76% (active)
CC(c1ccc(N)cc1)c1cn(C)c2ccccc12 (stereo not given)	2.03% (inactive)
COc1ccc(C(=O)N/N=c2\oc3ccccc3cc2C(N)=O)cc1	9.22% (active)
CC(C)NC(=O)C(=O)NCCN1CCN(S(=O)(=O)c2ccc(Cl)cc2)CC1	-1.85% (inactive)
CN1C(=O)C2(OCCCO2)c2cc(Cl)ccc21	-0.14% (inactive)
Cc1ccc(S(=O)(=O)c2c[nH]c3ccc(C)cc3c2=O)cc1	-1.93% (inactive)
O=C1CC[C@@H](COc2ccc3[nH]cc(-c4ccccc4)c3c2-c2ccccc2)N1	-2.62% (inactive)
O=C(c1cc(COc2ccc(F)cc2F)on1)N1CCOCC1	2.32% (inactive)
CN1CCc2c(sc3c2c(NCc2ccco2)nc2nnnn23)C1	0.32% (inactive)
COCCNC(=O)c1ccccc1-c1nc(-c2ccccc2Cl)no1	3.36% (inactive)
COc1cc(CN2CCC(C(N)=O)CC2)ccc1OCc1ccccc1	10.4% (active)
CC(C)C[C@H]1CNC(=O)C(=O)N1C[C@@H]1CCCN1C[C@H](Cc1ccccc1)N1C[C@H](CC(C)C)N(CC2CCCCCC2)C(=O)C1=O	-3.56% (inactive)
COC(=O)c1sc(-c2ccc(C(C)(C)C)cc2)cc1NC(=O)/C=C/C(=O)O	9.14% (active)
CCOc1ccccc1NC(=O)C12CC3CC(C1)CC(c1ccc(C)cc1)(C3)C2	-1.92% (inactive)

Structure (SMILES)	activation
COc1ccc(S(=O)(=O)NC(C)C(=O)N2CCCCCC2)cc1 (stereo not given)	8.03% (active)
N#CCC[C@H]1CC[C@]2(CCCN(Cc3ccc(Cl)cc3)C2)O1	-3.04% (inactive)
O=C(CCNS(=O)(=O)c1ccccc1)NCCCc1ccccc1	-1.66% (inactive)
C[C@@H](NC(=O)c1ccccc1OCC(=O)Nc1ccc(I)cc1)C(=O)N(C)Cc1ccccc1	-3.4% (inactive)
CCOC(=O)c1cnc2ccc(F)cc2c1Nc1ccc2c(c1)OCCO2	-4.81% (inactive)
C[C@H]1CN([C@@H](C)CO)C(=O)Cc2cc(NS(C)(=O)=O)ccc2O[C@@H]1CN(C)CC1CC1	0.45% (inactive)
O=C(C1CCCN1S(=O)(=O)c1ccccc1)N1CCc2ccccc2C1 (stereo not given)	-4.12% (inactive)
O=C(CSc1nc2c(c(=O)[nH]1)CCCC2)N1CCCCC1	-4.24% (inactive)
CC(C)N1CCCCC(NC(=O)C(C)(C)C)C1=O (stereo not given)	0.13% (inactive)
CN(C)CCNC(=O)c1cccc(-c2cnc3c(NC=O)cc(-c4cccc(C(F)(F)F)c4)cn23)c1	21.3% (active)
CSc1nnc(SCc2nc3sc(C(=O)O)c(C)c3c(=O)[nH]2)s1	-1.68% (inactive)
O=C(CCCCCn1c(=S)[nH]c2ccsc2c1=O)NC1CCCCC1	8.72% (active)
COC(=O)[C@]12C[C@H](CC(=O)NCc3ccccc3)C(=O)N(CCC3=CCCCC3)C1=C[C@H](C(C)C)O[C@@H]2C1CC1	0.2% (inactive)
O=C(CCCc1ccccc1)NCc1ccccc1	8.27% (active)
CCc1cc2c(=O)c(-c3ccon3)c(N)oc2cc1OC	8.66% (active)
CC(C)(C)c1ccc(CSc2nnc(-c3cccs3)o2)cc1	-1.53% (inactive)
COC(=O)[C@]1(C#N)CC(=O)N(CC2CCCCC2)[C@@H]1c1ccccc1	-6.17% (inactive)
C=C(C)C#CC(Cc1ccccc1)N(CC1CC1)/C(N)=N/C(=O)OCc1ccccc1 (stereo not given)	-1.63% (inactive)
COCCCNC(=O)C[C@H]1C[C@@]2(C(=O)OC)C(=C[C@H](C(C)(C)C)O[C@@H]2C)N(Cc2ccc(Cl)cc2Cl)C1=O	-4% (inactive)
COc1cccc(OCCOc2cccc(/C=N/n3cnnc3)c2)c1	10.1% (active)
O=C(C1CCC1)N1CCN(S(=O)(=O)c2ccc([N+](=O)[O-])cc2)CC1	9.83% (active)
Cc1cc(C(=O)NN=C/C=C/c2ccco2)n[nH]1	-4.94% (inactive)
O=C(CCC(=O)c1cccs1)NC1CCCCCC1	-4.41% (inactive)
